# Experimental data published in the supplement of paper PMC6555819.
# What was measured:
# Test in all cases: PBM binding z-score (relative to random genomic background probes); higher = stronger binding; sequences stand for … in GC…GCGATTGACAGCGTAGAATGAAGG
# [1] = test system: PPARg:RXRa DBDmut IVT, anti-RXR (DBD mutation: RXRa K156A/R161A, NR concentration 270 nM, RXRa partner concentration 90 nM)
# Procedure, shortened: (§1)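 Random background probes are the reference for binding z-scores. These scores derive from regression-normalized fluorescence on custom Agilent 4×180K protein-binding microarrays incubated 1 h with ligand-free nuclear receptor dimers. Binding was detected with antibodies against each partner (one per run).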
# [2] = test system: PPARg:RXRa IVT, anti-PPARg (NR concentration 270 nM, RXRa partner concentration 90 nM)
# Procedure, shortened: as §1
# [3] = test system: PPARg DBDmut:RXRa IVT, anti-PPARg (DBD mutation: PPARg1 K132A/R137A, NR concentration 270 nM, RXRa partner concentration 90 nM)
# Procedure, shortened: as §1
# [4] = test system: PPARg DBDmut IVT, anti-PPARg (DBD mutation: PPARg1 K132A/R137A, NR concentration 270 nM)
# Procedure, shortened: as §1
# [5] = test system: PPARg homodimer (NR concentration 180 nM)
# Procedure, shortened: as §1
# [6] = test system: PXR:RXRa (NR concentration 270 nM, RXRa partner concentration 90 nM)
# Procedure, shortened: as §1
# [7] = test system: PXR homodimer (NR concentration 270 nM)
# Procedure, shortened: as §1
# [8] = test system: RARa:RXR (NR concentration 270 nM, RXRa partner concentration 90 nM)
# Procedure, shortened: as §1
# [9] = test system: RARa homodimer (NR concentration 270 nM)
# Procedure, shortened: as §1
# [10] = test system: RARb:RXRa (NR concentration 270 nM, RXRa partner concentration 90 nM)
# Procedure, shortened: as §1
# [11] = test system: RARb homodimer (NR concentration 270 nM)
# Procedure, shortened: as §1
# [12] = test system: RARg:RXRa (NR concentration 270 nM, RXRa partner concentration 90 nM)
# Procedure, shortened: as §1
# [13] = test system: RARg homodimer (NR concentration 270 nM)
# Procedure, shortened: as §1
# [14] = test system: RXRa DBDmut IVT, anti-RXR (DBD mutation: RXRa K156A/R161A, NR concentration 90 nM)
# Procedure, shortened: as §1
# [15] = test system: RXRa homodimer (NR concentration 180 nM)
# Procedure, shortened: as §1
# [16] = test system: THRa:RXRa (NR concentration 90 nM, RXRa partner concentration 90 nM)
# Procedure, shortened: as §1
# [17] = test system: THRa homodimer (NR concentration 90 nM)
# Procedure, shortened: as §1
# [18] = test system: VDR homodimer (NR concentration 270 nM)
# Procedure, shortened: as §1
Sequence,PBM binding z-score [1],PBM binding z-score [2],PBM binding z-score [3],PBM binding z-score [4],PBM binding z-score [5],PBM binding z-score [6],PBM binding z-score [7],PBM binding z-score [8],PBM binding z-score [9],PBM binding z-score [10],PBM binding z-score [11],PBM binding z-score [12],PBM binding z-score [13],PBM binding z-score [14],PBM binding z-score [15],PBM binding z-score [16],PBM binding z-score [17],PBM binding z-score [18]
AGTCGGAGGACAAAGGTCAGAGCTACGCCAGTGA,0.569,3.68,0.374,-0.0334,3.93,3.98,0.166,5.06,1.59,4.31,4.3,6.16,5.52,0.767,5.6,3.63,0.663,1.37
ATCTGTAGGTTATCGGGTCATTCAGTTTGCGCAT,4.65,5.29,1.81,1.76,2.43,3.86,7.32,3.93,1.11,2.71,3.19,3.59,2.78,1.68,3.48,3.36,3.04,3.95
AGAATGAGGTTACACGTAGATCAGGGAAGAAAGT,4.19,3.53,1.09,0.468,1.27,1.36,-0.00272,1.84,0.499,2.07,1.16,2.34,1.89,1.23,2.3,2.75,1.12,0.772
AATACAGGGTCACTAGGTCAGAGTAGGTACGAAT,5.74,6.99,2.72,2.61,4.65,4.34,1.23,5.62,1.85,4.67,4.58,6.39,6.22,2.99,6.66,3.92,2.23,3.55
TCATATAGGTTAAGGTGAAAGTCGAACGATATGA,4.9,4.89,1.69,1.29,1.49,1.04,-0.203,2.19,0.984,2.49,1.66,2.3,2.08,0.797,2.45,3.33,2.71,0.253
TAGCCTAGGTCATTGGACCAGTATAGTACGCATC,1.74,3.17,0.686,-0.0362,1.31,1.66,-0.324,2.35,-0.143,3.65,2.73,3.97,4.37,1.43,3.1,2.85,0.854,1.54
CCTACTGGGCCATTCAGAGGTCACTGATCATATG,4.42,4.67,0.462,0.235,1.87,3.96,0.772,4.08,0.335,3.37,4.51,4.5,3.57,0.354,3.71,3.48,1.72,1.85
